Test results published in PubChem BioAssay (NCI).
The panel holds about 83,000 compounds, 20% with a hit somewhere; the sample as a whole holds those more often.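 Negative percent growth values reflect cell death: -40 means 40% of the cells present at the start died, and -100 means all died.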 Unmarked numbers belong to inactive results. Calls of active or inactive are those of the source. Rule for the calls: active = growth percent below 10; inactive = the rest.

What was measured:
Assay in all cases: NCI-60 one-dose screen, 48 h (100 = growth as untreated, 0 = no growth, -100 = all killed)
Conditions in all cases: 10 µM unless noted
HCT-15 colon = system: HCT-15 colon
HT29 colon = system: HT29 colon
SNB-75 CNS = system: SNB-75 CNS
SNB-19 CNS = system: SNB-19 CNS
U251 CNS = system: U251 CNS
PC-3 prostate = system: PC-3 prostate
SK-MEL-5 melanoma = system: SK-MEL-5 melanoma
UACC-62 melanoma = system: UACC-62 melanoma
LOX IMVI melanoma = system: LOX IMVI melanoma
SK-MEL-28 melanoma = system: SK-MEL-28 melanoma

Row | SMILES | growth (HCT-15 colon) | growth (HT29 colon) | growth (SNB-75 CNS) | growth (SNB-19 CNS) | growth (U251 CNS) | growth (PC-3 prostate) | growth (SK-MEL-5 melanoma) | growth (UACC-62 melanoma) | growth (LOX IMVI melanoma) | growth (SK-MEL-28 melanoma)
1 | NS(=O)(=O)c1ccc(-n2ncc(NC(=O)Nc3ccc(S(=O)(=O)Nc4nccs4)cc3)c2-c2ccccc2)cc1 | 104% | 99.9% | 65.7% | 103% | 102% | 111% | 105% | 98.4% | 101% | 102%
2 | COc1cc(/C=C/C(=O)/C=C/c2cc3ccc(Cl)cc3n(Cc3ccccc3)c2=O)ccc1O | -46.1% (active) | -46.5% (active) | 63.3% | 13.3% | -64.7% (active) | -2.36% (active) | -80.5% (active) | -56% (active) | -90% (active) | 3.48% (active)
3 | COc1ccc(N(C)c2nc(Cl)nc3ccn(C)c23)cc1 | 12.6% | -2.47% (active) | 56.8% | 25.3% | 3.67% (active) | 16.1% | -44.2% (active) | 39.1% | 27.6% | 49.2%
4 | CCC1S/C(=N\N=C(/C)c2ccc[nH]2)N(c2ccccc2)C1=O (stereo not given) | 96.1% | 87.4% | 105% | 106% | 108% | 94.2% | 79% | 101% | 110% | 110%
5 | COc1cc(C(=O)Nc2cc(OC)c3ccn(C)c3c2)cc2c1C[C@]1(C)CC[C@@H](O)C(C)(C)[C@H]1O2 | 20.9% | 5.58% (active) | -9.5% (active) | 33.3% | 16.5% | 3.01% (active) | -34.8% (active) | -8.05% (active) | -14.6% (active) | 13.4%
6 | COc1ccc(-c2cn(-c3ccc(Cl)cc3)c(=S)[nH]2)cc1OC | 63.4% | 44.2% | 111% | 90.6% | 75% | 72.4% | 41.7% | 72.5% | 0.188% (active) | 92.4%
7 | C=C(C)[C@@H]1CC[C@]2(C(=O)N3CCN(C)CC3)CC[C@]3(C)[C@H](CC[C@@H]4[C@@]5(C)C/C(=C/c6ccco6)C(=O)C(C)(C)[C@@H]5CC[C@]43C)[C@@H]12 | 46.6% | 25.8% | 68% | 80.1% | 60.9% | 37.2% | 68.9% | 76.1% | 30.1% | 55.7%
8 | COc1ccc(OCC(=O)OC(C)C)cc1 | 98.4% | 101% | 85% | 99.2% | 104% | 103% | 96.4% | 96.6% | 87.2% | 102%
9 | COc1ccc(/C=C/C(=O)Nc2ncnc3nc[nH]c23)cc1 | 92.2% | 96.5% | 82% | 99.7% | 99.4% | 98.1% | 94.8% | 81.8% | 101% | 99.4%
10 | O=C(CN1N=C(c2ccc(F)cc2)CCC1=O)Nc1nc2ccccc2s1 | 86% | 1.85% (active) | -49.1% (active) | 94.4% | 16% | 5.7% (active) | 89.3% | 79.6% | -89.5% (active) | 100%
11 | C#C[C@@]1(O)[C@@H](CO)O[C@@H](n2cc(Cl)c3c(N)ccnc32)[C@@H]1O | 50.8% | 38.7% | 140% | 89.9% | 16% | 36.7% | 70.8% | 105% | 42% | 100%
12 | CCN1CCC[C@H]1c1cc(O)c2c(c1OC)C[C@H]1C[C@H]3[C@H](N)C(=O)C(C(N)=O)=C(O)[C@@]3(O)C(=O)C1=C2O | 1.67% (active) | -4.51% (active) | -4.69% (active) | -0.511% (active) | -8.89% (active) | 3.27% (active) | -46% (active) | -19% (active) | -45.2% (active) | -10.6% (active)
13 | N#Cc1c(-c2ccc(F)cc2)c(C#N)c2c(C#N)c(N)nn2c1N | 106% | 98.7% | 87.8% | 108% | 94.7% | 77.4% | 96.8% | 105% | 89.9% | 111%
14 | C=C1C(=O)O[C@H]2[C@H]1CC/C(C=Nc1c(N)cc(F)cc1Br)=C\CC[C@@]1(C)O[C@@H]21 | 30.6% | 36.4% | 91.2% | 76.7% | 87.3% | 58.3% | 96.9% | 90.1% | 66.2% | 80%
15 | N#Cc1c(-c2ccc(F)cc2)nc(N=Nc2c(O)[nH]c3ccc(Cl)cc23)nc1N1CCOCC1 | 71.7% | 37.9% | -6.94% (active) | 39.8% | 15.8% | 61% | 29.6% | 35.1% | 24.5% | 46.8%
16 | C=C1C(=O)O[C@H]2[C@H]1CC/C(COC(=O)CCC(=O)OC/C1=C/CC[C@@]3(C)O[C@H]3[C@H]3OC(=O)C(=C)[C@@H]3CC1)=C\CC[C@@]1(C)O[C@@H]21 | 0.631% (active) | 27.2% | 76.5% | 94.3% | 72.9% | 60% | 61.4% | 13.2% | 26.2% | 4.61% (active)
17 | COC(=O)c1nc(-c2ccccc2)oc1S(=O)(=O)n1nc(C)cc1N | 46.9% | 17.5% | 82.3% | 96.6% | 101% | 104% | 92.3% | 89.4% | 76.8% | 87.4%
18 | COC(=O)/C=C1\SC(=Nc2ccc(F)cc2)N(CCc2c[nH]c3ccccc23)C1=O | 98.3% | 66.3% | 108% | 103% | 98.2% | 87.9% | 99.5% | 82.6% | 90% | 112%
19 | COc1c(O)cc2oc3cc(O[C@@H]4OC(C)[C@@H](O)[C@H](O)C4O)c(CC=C(C)C)c(O)c3c(=O)c2c1CC=C(C)C (stereo not given in full) | 85.1% | 84.3% | 88.9% | 102% | 86.6% | 74.9% | 91% | 96.9% | 89.3% | 105%
20 | COc1ccc2nc(-c3ccc(OC)c(OC)c3)cc(-c3nnc(SCC(=O)Nc4ccc(/C(C)=N\O)cc4)n3-c3ccccc3)c2c1 | 76.2% | 89.2% | 77.3% | 84.3% | 78.3% | 60.7% | 71.7% | 71.1% | -28.1% (active) | 111%
21 | CNS(=O)(=O)c1cccc(-c2ccc3c4c(n(C)c(=O)c3c2)-c2ccccc2C4=O)c1 | 30.5% | 45.8% | 65.9% | 31.3% | 23.2% | 73.4% | 48.3% | 56.3% | 35.1% | 93%
22 | O=C(Nc1nc(-c2ccccc2Cl)cs1)c1cc(-c2ccc(Br)cc2)nc2ccccc12 | 61.6% | 37.4% | 96.8% | 71% | 46.1% | 43.1% | 27.9% | 48.8% | 50% | 80.3%
23 | C=C1C(=O)O[C@H]2[C@H]1CC/C(COC(=O)CCCCCCC(=O)OC/C1=C/CC[C@@]3(C)O[C@H]3[C@H]3OC(=O)C(=C)[C@@H]3CC1)=C\CC[C@@]1(C)O[C@@H]21 | 0.887% (active) | 3.75% (active) | 63.1% | 65.9% | 44.1% | 36.1% | 36.5% | 42.3% | -10.8% (active) | 48.8%
24 | O=C1Nc2ccc(Cl)cc2/C1=N/c1nc(-c2ccc(Cl)cc2)cs1 | 26.7% | -0.232% (active) | 26.2% | 10.8% | -3.58% (active) | 2.97% (active) | 8.24% (active) | -46.6% (active) | -7.47% (active) | 16.3%
25 | Cc1cc(C)cc(Nc2nccc(-c3c(-c4ccc(F)cc4)ncn3C3CCNCC3)n2)c1 | 9.67% (active) | -0.976% (active) | 17% | 27.5% | 13.1% | 15.4% | -87.6% (active) | 21.6% | -81.3% (active) | -34.7% (active)
26 | O=[N+]([O-])c1ccc(Oc2ccc(-c3ccccc3)cc2)cc1 | 81.8% | 76.6% | 93.5% | 94% | 88.5% | 75.8% | 88.2% | 63% | 96.3% | 105%
